Assay results reported in the supplement of paper PMC10849652.
Targets with a hit are over-represented here; the source holds about 7,900 in all. About 0.6% of all pairs of compound and target were hits.

Key:
Assay in all cases: log2 fold change, soluble protein after heating vs DMSO (PISA); higher = thermal stabilisation; K562 cells, 10 uM, 30 min; active = over 0.2 and 3.5 SD of the protein, either way, in both replicates (recomputed)
erlotinib = compound: C#Cc1cccc(Nc2ncnc3cc(OCCOC)c(OCCOC)cc23)c1 [erlotinib]
Method in brief: (§1)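 Soluble protein was defined as the supernatant after 21,000xg for 90 min. It came from K562 cells at 2×10^6 cells/mL given 10 μM compound for 30 min, heated in aliquots for 3 min across 48°C-58°C, pooled, and extracted in PBS with 0.5% NP-40 at 4°C, and was quantified by TMTpro 16plex LC-MS/MS with equalised channel sums. Thermal stability against control samples, from duplicates, is reported as log2 fold change.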

[1] = compound: C/C(=N\NC(=O)C1=CC(=CC=C1)S(=O)(=O)N2CCOCC2)/C3=C(C=CC(=C3)Cl)O
Method in brief: as §1

[2] = compound: C1=CC(=C(C=C1Cl)C2=NC3=NC=CN=C3C(=N2)NC4=CC=NC=C4)F
Method in brief: as §1

[3] = compound: C1=CC(=CC=C1C2=NC3=C(N2)C=C(C=C3)C(=O)N)OC4=CC=C(C=C4)Cl
Method in brief: as §1

[4] = compound: C1=CC2=C(C=CC(=C2)/C=C\3/C(=O)NC(=NCC4=CC=CS4)S3)N=C1
Method in brief: as §1

[5] = compound: C1=CC2=NC=CN=C2C=C1/C=C/3\C(=O)NC(=O)S3
Method in brief: as §1

[6] = compound: C1=CC=C(C=C1)C2=NC(=C(N2)C3=CC=NC=C3)C4=CC(=C(C=C4)Cl)O
Method in brief: as §1

[7] = compound: C1=CC=C2C(=C1)C3=NNC4=CC=CC(=C43)C2=O
Method in brief: as §1

[8] = compound: C1CCN(C1)C(=O)NC2=CC=CC(=C2)NC3=NC=C(C(=N3)NCCC4=CN=CN4)Br
Method in brief: as §1

[9] = compound: C1CN(CCC1(CC2=CC=C(C=C2)Cl)N)C3=NC=NC4=C3C=CN4
Method in brief: as §1

IRAK-1-4 Inhibitor I = compound: C1COCCN1CCN2C3=CC=CC=C3N=C2NC(=O)C4=CC(=CC=C4)[N+](=O)[O-] [IRAK-1-4 Inhibitor I]
Method in brief: as §1

ibrutinib = compound: C=CC(=O)N1CCC[C@@H](n2nc(-c3ccc(Oc4ccccc4)cc3)c3c(N)ncnc32)C1 [ibrutinib]
Method in brief: as §1

[10] = compound: CC(=O)c1cnc2ccc(-c3cc(Cl)c(O)c(Cl)c3)nc2c1N[C@H]1CC[C@H](CN(C)C)CC1
Method in brief: as §1

ralimetinib = compound: CC(C)(C)Cn1c(N)nc2ccc(-c3[nH]c(C(C)(C)C)nc3-c3ccc(F)cc3)nc21 [ralimetinib]
Method in brief: as §1

[11] = compound: CC(C)(O)CC(=O)NCCn1ccc2ncnc(Nc3ccc(Oc4cccc(C(F)(F)F)c4)c(Cl)c3)c21
Method in brief: as §1

[12] = compound: CC(C)C1=C2N=C(C=C(N2N=C1)NCC3=CC=CC=C3)NCCCCCCN
Method in brief: as §1

[13] = compound: CC(C)C[C@@H](C=O)NC(=O)[C@H](CC(C)C)NC(=O)[C@H](CC(C)C)NC(=O)OCc1ccccc1
Method in brief: as §1

pinometostat = compound: CC(C)N(C[C@H]1O[C@@H](n2cnc3c(N)ncnc32)[C@H](O)[C@@H]1O)[C@H]1C[C@@H](CCc2nc3cc(C(C)(C)C)ccc3[nH]2)C1 [pinometostat]
Method in brief: as §1

[14] = compound: CC1=C(C(CC(=O)N1)C2=CC=C(C=C2)C(F)(F)F)C(=O)NC3=C(C=C4C(=C3)C=NN4)F
Method in brief: as §1

[15] = compound: CC1=C(C2=C(C=C1)C(=O)C3=CC=CC=C3N2CCCN)C
Method in brief: as §1

Measured: log2 fold change

IFITM3 (UniProt Q01628)
Chain of UniProt Q01628 (Q01628 whole entry, looked up): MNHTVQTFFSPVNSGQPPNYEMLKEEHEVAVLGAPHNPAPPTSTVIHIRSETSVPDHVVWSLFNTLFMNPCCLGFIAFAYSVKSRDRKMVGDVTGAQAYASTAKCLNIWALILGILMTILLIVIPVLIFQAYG
inactive: erlotinib -0.093 | [1] -0.031 | [3] 0.042 | [4] -0.041 | [5] 0.058 | [6] 0.118 | [7] -0.01 | [8] -0.016 | [9] -0.03 | IRAK-1-4 Inhibitor I -0.067 | ibrutinib -0.02 | [10] -0.241 | ralimetinib 0.031 | [11] 0.108 | [12] -0.082 | [13] 0.008 | pinometostat -0.181 | [14] -0.207 | [15] 0.163
active: [2] -0.471

IFT80 isoform 3 (UniProt Q9P2H3)
Chain of UniProt Q9P2H3 (Q9P2H3 whole entry, looked up): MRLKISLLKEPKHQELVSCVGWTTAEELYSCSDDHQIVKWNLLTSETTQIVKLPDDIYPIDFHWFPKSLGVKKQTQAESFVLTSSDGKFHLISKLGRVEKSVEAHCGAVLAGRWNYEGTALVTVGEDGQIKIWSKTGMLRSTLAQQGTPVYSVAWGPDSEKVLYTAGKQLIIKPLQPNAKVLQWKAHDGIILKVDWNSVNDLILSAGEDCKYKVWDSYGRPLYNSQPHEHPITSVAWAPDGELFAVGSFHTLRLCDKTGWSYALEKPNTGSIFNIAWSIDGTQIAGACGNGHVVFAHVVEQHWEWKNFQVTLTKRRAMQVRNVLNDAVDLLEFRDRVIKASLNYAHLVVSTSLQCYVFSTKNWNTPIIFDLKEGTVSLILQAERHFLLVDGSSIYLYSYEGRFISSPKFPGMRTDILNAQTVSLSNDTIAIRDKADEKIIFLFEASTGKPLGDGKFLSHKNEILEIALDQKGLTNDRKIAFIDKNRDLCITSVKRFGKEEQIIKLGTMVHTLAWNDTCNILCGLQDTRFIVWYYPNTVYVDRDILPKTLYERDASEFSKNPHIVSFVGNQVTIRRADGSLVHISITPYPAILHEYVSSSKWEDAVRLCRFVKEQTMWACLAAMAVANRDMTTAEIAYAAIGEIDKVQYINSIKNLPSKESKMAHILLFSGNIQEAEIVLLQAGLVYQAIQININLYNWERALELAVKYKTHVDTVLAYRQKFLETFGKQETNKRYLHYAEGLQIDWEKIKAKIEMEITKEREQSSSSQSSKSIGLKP
inactive: erlotinib 0.04 | [1] 0.071 | [2] -0.04 | [3] 0.013 | [4] 0.042 | [5] -0.011 | [6] -0.066 | [7] -0.229 | [8] -0.013 | [9] 0.042 | IRAK-1-4 Inhibitor I 0.03 | ibrutinib 0.099 | [10] -0.073 | ralimetinib -0.02 | [11] -0.118 | [12] -0.113 | [13] 0.072 | pinometostat 0.049 | [14] -0.085 | [15] 0.073

GLUD2 (UniProt P49448)
inactive: erlotinib 0.009 | [1] -0.028 | [2] 0.028 | [3] 0.036 | [4] 0.003 | [5] -0.011 | [6] 0.03 | [7] 0.027 | [8] -0.005 | [9] -0.009 | IRAK-1-4 Inhibitor I 0.025 | ibrutinib 0.045 | [10] 0.113 | ralimetinib 0 | [11] 0.098 | [12] -0.041 | [13] 0.014 | pinometostat -0.013 | [14] -0.098 | [15] 0.127

GCLM (UniProt P48507)
inactive: erlotinib -0.054 | [1] 0.199 | [2] 0.014 | [3] -0.019 | [4] -0.078 | [5] 0.088 | [6] -0.006 | [7] 0.064 | [8] -0.008 | [9] -0.035 | IRAK-1-4 Inhibitor I -0.065 | ibrutinib -0.038 | [10] 0.106 | ralimetinib 0.002 | [11] -0.104 | [12] -0.034 | [13] 0.02 | pinometostat 0.049 | [14] -0.078 | [15] -0.023

IFRD1 (UniProt O00458)
Chain of UniProt O00458 (O00458 whole entry, looked up): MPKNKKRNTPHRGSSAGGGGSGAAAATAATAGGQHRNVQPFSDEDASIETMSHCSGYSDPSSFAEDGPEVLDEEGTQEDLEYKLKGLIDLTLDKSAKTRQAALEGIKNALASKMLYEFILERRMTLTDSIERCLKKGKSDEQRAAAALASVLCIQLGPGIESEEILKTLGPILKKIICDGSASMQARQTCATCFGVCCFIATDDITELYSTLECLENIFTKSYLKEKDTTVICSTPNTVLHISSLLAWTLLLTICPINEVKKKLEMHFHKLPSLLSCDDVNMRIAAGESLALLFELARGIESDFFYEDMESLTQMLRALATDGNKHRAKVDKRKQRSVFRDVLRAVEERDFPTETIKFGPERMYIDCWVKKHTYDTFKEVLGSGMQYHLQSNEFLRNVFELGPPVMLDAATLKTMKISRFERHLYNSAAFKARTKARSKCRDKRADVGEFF
inactive: erlotinib 0.226 | [1] -0.021 | [2] -0.124 | [3] -0.008 | [4] 0.134 | [5] 0.199 | [6] -0.013 | [7] 0.068 | [8] 0.042 | [9] -0.04 | IRAK-1-4 Inhibitor I 0.033 | ibrutinib 0.058 | [10] 0.203 | ralimetinib -0.014 | [11] -0.002 | [12] -0.035 | [13] 0.168 | pinometostat -0.029 | [14] -0.095
active: [15] -1.05

ICMT (UniProt O60725)
Chain of UniProt O60725 (O60725 whole entry, looked up): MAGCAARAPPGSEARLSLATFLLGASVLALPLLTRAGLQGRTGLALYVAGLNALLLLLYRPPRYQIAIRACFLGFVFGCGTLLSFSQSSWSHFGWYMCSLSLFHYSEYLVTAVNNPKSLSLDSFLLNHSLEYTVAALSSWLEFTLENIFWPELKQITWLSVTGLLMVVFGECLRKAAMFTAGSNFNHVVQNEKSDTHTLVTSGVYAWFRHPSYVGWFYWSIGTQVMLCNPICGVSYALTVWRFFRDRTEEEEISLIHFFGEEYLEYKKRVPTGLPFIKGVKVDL
active: [12] -0.472
inactive: erlotinib 0.059 | [1] -0.081 | [2] 0.015 | [3] -0.001 | [4] 0.214 | [5] -0.064 | [6] 0.122 | [7] -0.038 | [8] -0.206 | [9] -0.032 | IRAK-1-4 Inhibitor I 0.039 | ibrutinib 0.182 | [10] 0.248 | ralimetinib 0.163 | [11] -0.032 | [13] -0.051 | pinometostat -0.02 | [14] -0.171 | [15] 0.147

GABARAPL1 isoform 2 (UniProt Q9H0R8)
Chain of UniProt Q9H0R8 (Q9H0R8 whole entry, looked up): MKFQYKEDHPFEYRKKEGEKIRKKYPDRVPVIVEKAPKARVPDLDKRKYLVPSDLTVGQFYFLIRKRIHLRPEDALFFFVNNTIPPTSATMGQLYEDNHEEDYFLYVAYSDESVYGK
inactive: erlotinib 0.071 | [1] -0.012 | [2] -0.023 | [3] -0.029 | [4] 0.074 | [5] -0.033 | [6] -0.001 | [7] 0.02 | [8] -0.02 | [9] 0.016 | IRAK-1-4 Inhibitor I 0.031 | ibrutinib -0.057 | [10] -0.065 | ralimetinib -0.003 | [11] -0.024 | [13] 0.092 | pinometostat -0.044 | [14] -0.047 | [15] 0.023
active: [12] -0.369

FNTB (UniProt P49356)
Chain of UniProt P49356 (P49356 whole entry, looked up): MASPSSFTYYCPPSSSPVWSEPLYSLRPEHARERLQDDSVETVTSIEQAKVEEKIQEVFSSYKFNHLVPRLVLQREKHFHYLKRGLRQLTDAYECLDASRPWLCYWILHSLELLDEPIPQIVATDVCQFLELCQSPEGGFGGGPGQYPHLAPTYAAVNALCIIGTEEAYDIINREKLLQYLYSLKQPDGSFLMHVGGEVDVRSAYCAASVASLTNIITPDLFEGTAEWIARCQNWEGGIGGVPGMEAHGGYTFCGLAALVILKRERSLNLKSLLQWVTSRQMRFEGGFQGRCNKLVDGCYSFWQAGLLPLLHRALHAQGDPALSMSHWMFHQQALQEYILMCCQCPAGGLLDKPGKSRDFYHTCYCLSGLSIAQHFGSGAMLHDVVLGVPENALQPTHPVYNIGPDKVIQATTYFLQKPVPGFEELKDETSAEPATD
active: erlotinib 0.488
inactive: [1] 0.028 | [2] 0.203 | [3] 0.028 | [4] 0.208 | [5] -0.024 | [6] 0.091 | [7] 0.107 | [8] 0.326 | [9] 0.065 | IRAK-1-4 Inhibitor I 0.017 | ibrutinib 0.309 | [10] -0.028 | ralimetinib -0.016 | [11] -0.025 | [12] 0.074 | [13] -0.033 | pinometostat -0.003 | [14] -0.146 | [15] -0.087

GGT7 (UniProt Q9UJ14)
Chain of UniProt Q9UJ14 (Q9UJ14 whole entry, looked up): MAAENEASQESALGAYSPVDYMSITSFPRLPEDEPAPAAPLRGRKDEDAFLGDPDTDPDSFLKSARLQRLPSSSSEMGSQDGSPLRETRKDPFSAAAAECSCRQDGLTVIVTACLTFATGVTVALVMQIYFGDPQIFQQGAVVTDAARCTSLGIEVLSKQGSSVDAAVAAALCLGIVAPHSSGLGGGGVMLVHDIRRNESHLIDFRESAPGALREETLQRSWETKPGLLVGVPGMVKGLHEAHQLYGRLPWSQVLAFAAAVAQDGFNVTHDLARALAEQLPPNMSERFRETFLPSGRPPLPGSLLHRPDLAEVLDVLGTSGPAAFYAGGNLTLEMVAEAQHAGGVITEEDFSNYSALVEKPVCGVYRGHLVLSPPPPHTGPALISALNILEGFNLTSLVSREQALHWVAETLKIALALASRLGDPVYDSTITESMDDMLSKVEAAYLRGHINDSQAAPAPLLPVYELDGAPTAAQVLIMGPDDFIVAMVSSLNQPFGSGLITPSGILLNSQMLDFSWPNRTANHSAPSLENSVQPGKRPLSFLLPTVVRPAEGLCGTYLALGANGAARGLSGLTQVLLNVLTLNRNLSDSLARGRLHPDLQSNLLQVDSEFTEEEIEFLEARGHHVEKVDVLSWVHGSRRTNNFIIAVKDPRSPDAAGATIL
inactive: erlotinib 0.012 | [1] -0.006 | [2] 0.084 | [3] -0.027 | [4] -0.001 | [5] -0.004 | [6] -0.018 | [7] -0.01 | [8] -0.035 | [9] 0.062 | IRAK-1-4 Inhibitor I 0.04 | ibrutinib 0.038 | [10] 0.02 | ralimetinib -0.046 | [11] 0.015 | [12] 0.095 | [13] 0.001 | pinometostat -0.005 | [14] -0.015 | [15] -0.031

FYB1 isoform 3 (UniProt O15117)
Chain of UniProt O15117 (O15117 whole entry, looked up): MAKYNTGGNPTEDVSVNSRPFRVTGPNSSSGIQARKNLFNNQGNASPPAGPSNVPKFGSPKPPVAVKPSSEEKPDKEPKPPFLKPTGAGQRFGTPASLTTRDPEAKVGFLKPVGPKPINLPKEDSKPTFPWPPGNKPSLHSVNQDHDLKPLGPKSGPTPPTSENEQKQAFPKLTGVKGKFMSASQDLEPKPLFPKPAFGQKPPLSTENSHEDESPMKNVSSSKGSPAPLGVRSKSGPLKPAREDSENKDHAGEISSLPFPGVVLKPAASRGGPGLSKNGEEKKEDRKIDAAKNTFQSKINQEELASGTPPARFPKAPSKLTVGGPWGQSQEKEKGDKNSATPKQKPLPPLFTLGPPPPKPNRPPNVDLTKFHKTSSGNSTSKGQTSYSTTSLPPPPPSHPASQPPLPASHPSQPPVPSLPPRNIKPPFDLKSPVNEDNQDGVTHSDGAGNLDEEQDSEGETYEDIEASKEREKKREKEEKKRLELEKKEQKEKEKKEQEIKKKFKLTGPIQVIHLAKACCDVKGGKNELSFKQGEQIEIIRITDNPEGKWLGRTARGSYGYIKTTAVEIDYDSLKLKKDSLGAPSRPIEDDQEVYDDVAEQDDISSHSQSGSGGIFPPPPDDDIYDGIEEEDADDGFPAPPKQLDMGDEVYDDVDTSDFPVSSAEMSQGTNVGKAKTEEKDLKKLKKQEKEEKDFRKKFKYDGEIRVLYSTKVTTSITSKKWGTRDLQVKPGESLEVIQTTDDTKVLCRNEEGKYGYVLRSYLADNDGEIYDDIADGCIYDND
inactive: erlotinib 0.019 | [1] 0.032 | [2] -0.02 | [3] -0.01 | [4] 0.057 | [5] 0.006 | [6] 0.014 | [7] -0.08 | [8] -0.041 | [9] 0 | IRAK-1-4 Inhibitor I 0.009 | ibrutinib -0.012 | [10] -0.193 | ralimetinib 0.308 | [11] 0.06 | [12] -0.069 | [13] 0.226 | pinometostat 0.002 | [14] -0.075 | [15] 0.129

FDPS (UniProt P14324)
Chain of UniProt P14324 (P14324 whole entry, looked up): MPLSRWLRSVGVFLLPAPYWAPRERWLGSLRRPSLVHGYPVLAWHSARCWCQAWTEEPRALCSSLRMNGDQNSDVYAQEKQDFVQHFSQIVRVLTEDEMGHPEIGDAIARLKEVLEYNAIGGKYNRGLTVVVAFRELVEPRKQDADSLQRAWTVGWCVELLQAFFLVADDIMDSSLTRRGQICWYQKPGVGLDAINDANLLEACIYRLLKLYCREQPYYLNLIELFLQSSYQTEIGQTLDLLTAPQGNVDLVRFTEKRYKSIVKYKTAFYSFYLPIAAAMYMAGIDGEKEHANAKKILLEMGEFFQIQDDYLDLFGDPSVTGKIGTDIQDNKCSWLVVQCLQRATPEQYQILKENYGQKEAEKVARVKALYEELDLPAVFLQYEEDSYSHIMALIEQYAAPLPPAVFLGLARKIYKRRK
inactive: erlotinib 0.18 | [1] 0.174 | [2] -0.022 | [3] 0.067 | [4] 0.3 | [5] -0.026 | [6] 0.06 | [7] 0.186 | [8] 0.006 | [9] -0.309 | IRAK-1-4 Inhibitor I -0.127 | ibrutinib -0.066 | [10] -0.096 | ralimetinib 0.048 | [11] -0.319 | [13] -0.028 | pinometostat 0.048 | [14] 0.007 | [15] 0.083
active: [12] -0.63

HMGCR isoform 3 (UniProt P04035)
active: [13] 0.383
inactive: erlotinib -0.089 | [1] 0.025 | [2] -0.001 | [3] 0.032 | [4] -0.038 | [5] 0.101 | [6] -0.033 | [7] -0.137 | [8] -0.081 | [9] 0 | IRAK-1-4 Inhibitor I 0.037 | ibrutinib -0.001 | [10] 0.022 | ralimetinib -0.005 | [11] -0.023 | [12] 0.029 | pinometostat 0.014 | [14] 0.011 | [15] -0.044

HIST2H2BF isoform 2 (UniProt Q5QNW6)
inactive: erlotinib 0.013 | [1] -0.161 | [2] -0.433 | [3] 0.046 | [4] 0.048 | [5] 0.223 | [6] -0.057 | [7] -0.083 | [8] 0.191 | [9] -0.373 | IRAK-1-4 Inhibitor I -0.165 | ibrutinib 0.148 | [10] -0.054 | ralimetinib 0.162 | [11] 0 | [12] -0.047 | [13] 0.226 | pinometostat 0.422 | [14] 0.002 | [15] 0.601

FKBP4 (UniProt Q02790)
Chain of UniProt Q02790 (Q02790 whole entry, looked up): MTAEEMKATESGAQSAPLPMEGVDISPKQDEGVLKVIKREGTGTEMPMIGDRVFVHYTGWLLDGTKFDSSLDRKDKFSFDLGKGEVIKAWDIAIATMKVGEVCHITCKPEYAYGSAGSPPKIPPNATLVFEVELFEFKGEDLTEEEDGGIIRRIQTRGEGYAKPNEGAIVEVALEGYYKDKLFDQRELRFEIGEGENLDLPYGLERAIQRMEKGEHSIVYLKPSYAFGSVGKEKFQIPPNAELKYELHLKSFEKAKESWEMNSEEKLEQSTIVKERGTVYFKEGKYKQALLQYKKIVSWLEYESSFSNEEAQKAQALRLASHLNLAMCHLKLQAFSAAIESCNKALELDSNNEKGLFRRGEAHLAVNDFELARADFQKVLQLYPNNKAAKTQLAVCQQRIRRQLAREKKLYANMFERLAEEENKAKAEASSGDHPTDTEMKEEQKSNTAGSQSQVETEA
inactive: erlotinib -0.04 | [1] 0.07 | [2] 0.055 | [3] -0.042 | [4] 0.017 | [5] 0.007 | [6] 0.036 | [7] 0.047 | [8] 0.016 | [9] -0.033 | IRAK-1-4 Inhibitor I 0 | ibrutinib -0.005 | [10] -0.006 | ralimetinib -0.016 | [11] -0.036 | [12] -0.094 | [13] 0.002 | pinometostat -0.032 | [14] -0.019 | [15] 0.013

GCSH (UniProt P23434)
Chain of UniProt P23434 (P23434 whole entry, looked up): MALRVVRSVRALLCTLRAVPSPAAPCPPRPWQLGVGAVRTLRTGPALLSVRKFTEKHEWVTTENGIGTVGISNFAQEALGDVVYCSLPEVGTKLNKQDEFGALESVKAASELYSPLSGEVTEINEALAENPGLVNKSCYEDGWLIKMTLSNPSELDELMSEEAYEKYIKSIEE
inactive: erlotinib -0.072 | [1] -0.023 | [2] 0.253 | [3] 0.061 | [4] -0.036 | [5] 0.067 | [6] -0.038 | [7] -0.007 | [8] -0.017 | [9] -0.025 | IRAK-1-4 Inhibitor I 0.027 | ibrutinib -0.002 | [10] 0.011 | ralimetinib -0.026 | [11] -0.031 | [12] -0.025 | [13] -0.049 | pinometostat -0.021 | [14] 0.029 | [15] 0.03

GATD1 (UniProt Q8NB37)
Chain of UniProt Q8NB37 (Q8NB37 whole entry, looked up): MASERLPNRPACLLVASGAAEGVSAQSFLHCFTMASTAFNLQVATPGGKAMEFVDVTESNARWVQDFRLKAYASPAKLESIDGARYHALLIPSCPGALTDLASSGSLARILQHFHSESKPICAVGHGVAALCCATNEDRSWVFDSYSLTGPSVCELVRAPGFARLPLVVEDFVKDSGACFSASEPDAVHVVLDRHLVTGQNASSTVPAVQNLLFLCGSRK
inactive: erlotinib 0.028 | [1] -0.006 | [2] 0.111 | [3] -0.012 | [4] 0.057 | [5] 0.007 | [6] -0.01 | [7] 0.047 | [8] -0.006 | [9] 0.098 | IRAK-1-4 Inhibitor I -0.069 | ibrutinib 0.106 | [10] -0.099 | ralimetinib -0.026 | [11] 0.01 | [12] 0.026 | [13] 0.104 | pinometostat 0.141 | [14] 0.032 | [15] 0
